Measured values taken from PMC4336329 (PLoS ONE, 2015).
The campaign covered roughly 310,000 compounds. About 14,000 (4.5%) showed an effect of 50% or more. Effects have a minus sign here. For the sample, strong results were picked, then their nearest neighbours and some compounds at random.

molecular target: human ether-à-go-go-related gene (hERG) potassium channel (human, UniProt Q12809); assay: primary screen, population patch clamp on CHO cells stably expressing hERG; higher = less effect of the substance
Sequence (Q12809 whole entry, looked up): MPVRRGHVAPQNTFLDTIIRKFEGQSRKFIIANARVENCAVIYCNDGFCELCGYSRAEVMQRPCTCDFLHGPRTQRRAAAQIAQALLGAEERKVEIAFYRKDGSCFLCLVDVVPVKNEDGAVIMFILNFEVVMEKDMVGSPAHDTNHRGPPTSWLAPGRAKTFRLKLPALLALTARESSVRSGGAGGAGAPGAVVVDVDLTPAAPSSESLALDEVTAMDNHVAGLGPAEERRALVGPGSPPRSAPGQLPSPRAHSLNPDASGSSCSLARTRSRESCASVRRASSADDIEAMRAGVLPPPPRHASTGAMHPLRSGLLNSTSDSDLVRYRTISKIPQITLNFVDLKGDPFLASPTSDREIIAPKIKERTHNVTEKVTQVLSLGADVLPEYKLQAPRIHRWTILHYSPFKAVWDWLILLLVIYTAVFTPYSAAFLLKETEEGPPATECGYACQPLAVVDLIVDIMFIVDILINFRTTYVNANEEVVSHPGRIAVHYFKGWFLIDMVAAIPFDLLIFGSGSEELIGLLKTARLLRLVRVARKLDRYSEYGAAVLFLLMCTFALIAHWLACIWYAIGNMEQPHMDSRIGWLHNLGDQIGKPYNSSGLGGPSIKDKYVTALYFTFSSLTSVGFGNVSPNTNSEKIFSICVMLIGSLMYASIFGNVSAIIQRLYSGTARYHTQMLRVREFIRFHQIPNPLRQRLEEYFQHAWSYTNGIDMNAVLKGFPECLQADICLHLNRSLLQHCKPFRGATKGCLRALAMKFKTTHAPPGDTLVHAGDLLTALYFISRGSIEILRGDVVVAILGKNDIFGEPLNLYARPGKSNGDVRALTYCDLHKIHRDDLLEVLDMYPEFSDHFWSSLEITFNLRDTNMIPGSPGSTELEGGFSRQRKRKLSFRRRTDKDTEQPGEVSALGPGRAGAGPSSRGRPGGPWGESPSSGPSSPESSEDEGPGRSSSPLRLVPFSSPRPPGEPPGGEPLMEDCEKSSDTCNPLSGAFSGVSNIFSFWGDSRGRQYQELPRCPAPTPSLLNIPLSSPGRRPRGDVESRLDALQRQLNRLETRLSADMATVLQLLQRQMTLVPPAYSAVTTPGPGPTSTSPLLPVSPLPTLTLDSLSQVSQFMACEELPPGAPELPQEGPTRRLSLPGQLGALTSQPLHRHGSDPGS
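Also: peak tail current of the secondary pulse compared with the same well before compound.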

SMILES | hERG current change (%, negative = inhibition) at 10uM [%]
CC1=NN(C(=O)Cc2ccc([N+](=O)[O-])cc2)C(O)(C(F)(F)C(F)(F)F)C1 (stereo not drawn) | -12.4
COc1ccc(Nc2nnc(Cc3ccncc3)c3ccccc23)c(OC)c1 | -72.7
CCOC(=O)C1(CCc2ccccc2)CCN(C(=O)C2CCOCC2)CC1 | -53.1
CN(C)C1=NCCN1CCc1cccc(F)c1 | -8.41
Cc1ccc(C(=O)CCC(=O)Nc2cccc(C)c2)cc1 | 15.3
Cn1c(SCc2nnc(-c3ccc(F)cc3)o2)nnc1C1COc2ccccc2O1 (stereo not drawn) | -60.9
NS(=O)(=O)c1cccc(C(=O)NC2CCSc3ccccc32)c1 (stereo not drawn) | 7.91
Cc1ccc(C(=O)N/C(=C/c2ccco2)C(=O)NCCc2c[nH]c3ccccc23)cc1 | -46
COc1ccc(-c2[nH]ncc2CN(C)CCN2CCOCC2)cc1F | 16.6
COc1cccc(OCc2cc(C(=O)N3CCC(c4ccncc4)CC3)no2)c1 | -40.9
O=C1NN(c2ccc(Br)cc2)C(=O)/C1=C\c1ccc(O)cc1O | 30.2
FC(F)(F)c1cccc(NC(=S)N2CCN(c3cccc(C(F)(F)F)c3)CC2)c1 | 16.6
CCOC(=O)C1CCN(C(=O)CN(c2cc(Cl)ccc2OC)S(=O)(=O)c2ccccc2)CC1 | -67
CCCN(CCC)CCNC(=O)c1cc2c(-c3ccc(Cl)cc3)nn(C)c2s1 | -65.6
CC(C)(C)NCC(O)COc1c(F)cc(Br)cc1F.Cl (stereo not drawn) | -7.38
CN(C)CCCN(C(=O)c1ccc2c(c1)OCCO2)c1nc2cc3c(cc2s1)OCO3.Cl | -56
CCOC(=O)c1ccc(NC(=O)N2CCN(c3ccccc3OC)CC2)cc1 | 11.4
COc1ccc(C(CNC(=O)c2cc(S(=O)(=O)NCc3ccccc3)ccc2C)N2CCOCC2)cc1 (stereo not drawn) | -19
COc1ccc(CN2CCN(S(=O)(=O)c3ccccc3)CC2)c(OC)c1.O=C(O)C(=O)O | -63.5

SMILES | hERG current change (%, negative = inhibition) at 10uM [%]
N#Cc1ccc(CN2CCN(C(=O)c3ccccc3)CC2)c(Cl)c1 | -33.2
NC(=O)CC(NC(=O)Cc1ccc(Br)cc1)c1ccc(NC2CCN(Cc3ccccc3)CC2)c([N+](=O)[O-])c1 (stereo not drawn) | -45.8
Cn1nc([N+](=O)[O-])nc1N1CCOCC1 | 23.7
CN1CCN(c2ccc(N)c(N3CCN(C)CC3)c2)CC1 | 13.4
CCOC(=O)/C(C#N)=C/C=C1\C=Cc2ccccc2N1CC | 7.18
Brc1ccccc1OCCCCCN1CCCC1 | -33.9
Cc1sc2ncnc(N3CCCCC3C)c2c1C (stereo not drawn) | -13.6
CN1CCC(NCCC(c2ccc(F)cc2)c2ccc(Cl)cc2)CC1 (stereo not drawn) | -71.5
COc1ccc(OC)c(N(CC(=O)NCCSC2CCCCC2)S(=O)(=O)c2ccccc2)c1 | 16
COc1ccc(N2CCN(Cc3nc4c(c(=O)n(C)c(=O)n4C)n3CCc3ccccc3)CC2)cc1 | 13.5
COc1ccc(Cl)cc1C(=O)NCC(c1ccco1)N(C)C (stereo not drawn) | -4.19
O=C(/C=C/c1ccccc1)NC(=S)N1C[C@H]2C[C@H](C1)c1cccc(=O)n1C2 | -15
CS(=O)(=O)N1CCN(c2ccc(NC(=O)CSc3ccc(Cl)cc3)cc2)CC1 | -0.247
CSc1ccc(CN(C)CC(=O)NCc2ccc(F)cc2)cc1 | -70.1
N#Cc1ccc(CSc2nnc(-c3ccccc3)n2Cc2ccco2)cc1 | -26.8
Cn1ncc(Br)c1C(=O)N1CCCC1 | 19
CCOc1ccc(C(=O)c2nc3c(n2O)CCCC3)cc1 | 18.5
Cc1cc(=O)oc2cc(OCc3cc4c(cc3Cl)OCO4)ccc12 | 8.74
CC1Cc2ccccc2N1C(=S)Nc1cccc(S(=O)(=O)N(C)C)c1 (stereo not drawn) | 2.06

SMILES | hERG current change (%, negative = inhibition) at 10uM [%]
Cc1noc(C)c1S(=O)(=O)N1CCN(c2ccccc2)CC1 | -5.33
COc1ccc(N2CC(C(=O)Nc3ccccc3C(=O)NCc3ccco3)CC2=O)cc1 (stereo not drawn) | -42
c1ccc2c(-c3nnc(SCc4cn5ccccc5n4)o3)c[nH]c2c1 | -4.5
CC1CN(C2CCN(C(=O)COc3ccc(Cl)cc3)CC2)CC(C)O1.O=C(O)C(=O)O (stereo not drawn) | -38
CCN(CC)c1ncnc2c1[nH]c1ccccc12 | -21.8
Nc1c(Cl)cc(C2=NCCn3c2c2ccc([N+](=O)[O-])cc2[n+]3[O-])cc1Cl | -54.8
CN(C)CCCN(C(=O)c1cc(-c2cccs2)nc2ccccc12)c1nc2c(F)cccc2s1.Cl | -48.8
O=[N+]([O-])c1cc(CN2CCCCCC2)ccc1O | 9.47
O=C(CCCN1C(=O)c2cccc3cccc(c23)C1=O)N1CCN(c2ccc(F)cc2)CC1 | -1.91
CCN(CC)c1ccc(/C=N/NC(=O)c2ccc3nc[nH]c3c2)cc1 | -22
CCCNC(=O)CS(=O)(=O)Cc1nc(-c2ccccc2C)oc1C | 3.88
CCCCCn1c(C)c2c(OCC)cccc(=O)c2c1C | -69
CC(=O)Nc1ccc(/C=C/C(=O)c2ccccc2)cc1 | 9.09
C=CCOc1c(CNc2ccc3[nH]c(=O)[nH]c3c2)cccc1OC | 10.1
Cc1ccc(S(=O)(=O)NCC(=O)N2CCN(c3ccc(F)cc3)CC2)cc1 | -10.2
Br.COC(=O)CN1C2=NCCCN2c2ccccc21 | -11.8
CCn1c2ccccc2c2nnc(SCc3ccccc3)nc21 | -3.61
O=C1CCCN1CC(=O)N1CCCC(N2CCN(c3cccc(Cl)c3)CC2)C1 (stereo not drawn) | 8.15
CC#CCCc1nc2ccccc2c(=O)n1N | 15.9
